Hits are enriched below; roughly 7.5% of the tested compounds scored in any of these assays.
SMN2 splice enh: qHTS Assay for Enhancers of SMN2 Splice Variant Expression; HEK293 SMN2-luciferase splicing reporter, luminescence, 30-36 h; Potency, µM (titrated, usually from 46.1 µM), without a hit: at the top dose activity change, positive = activation, usual class: activators; 210,000 tested, 2.8% active; AID 1458, 2008; note: % of control where 0% means no effect; nearly all actives have a fitted effect of over 55% in size
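HEK293 cells carry an SMN2 […]–luciferase reporter in which exon 7 inclusion puts luciferase in frame. Cells were plated 10-12 h before compound addition, then incubated 30-36 h at 37C. ONE-Glo luminescence was read; sodium butyrate at 4.5 mM final served as control.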
NPC1 prom act: qHTS Assay for NPC1 Promoter Activators. Huh7 NPC1 promoter luciferase reporter, 24 h. Potency, µM (series often up to 9.22 µM), without a hit: at the top dose activation, actives largely listed as activators. 320,000 tested, 2.4% active. AID 485313, 2010; note: % of control where 0% means no effect; nearly all actives have a fitted effect of over 60% in size
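Huh7 reporter cells (NPC1 promoter driving luciferase) are dosed with compound for 24 h at 37 °C, 5% CO2; luciferase detection reagent is then added and luminescence measured after 10 min at ambient temperature.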
FLuc counter: qHTS profiling assay for firefly luciferase inhibitor/activator using purifed enzyme and Km concentrations of substrates (counterscreen for miR-21 project); Luciferin 4-monooxygenase (Photinus pyralis), P08659; purified FLuc, Km substrates, luminescence inhibition; Potency, µM (top dose mostly 57.5 µM), for inactives: at the top dose activity change, negative = inhibition, usual class: inhibitors; 360,000 tested, 6.9% active; AID 588342, 2011;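 note: plate controls were vehicle for no effect and reference inhibitor for full effect; nearly all actives have a fitted effect of over 55% in size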
Target sequence (P08659 whole entry, looked up): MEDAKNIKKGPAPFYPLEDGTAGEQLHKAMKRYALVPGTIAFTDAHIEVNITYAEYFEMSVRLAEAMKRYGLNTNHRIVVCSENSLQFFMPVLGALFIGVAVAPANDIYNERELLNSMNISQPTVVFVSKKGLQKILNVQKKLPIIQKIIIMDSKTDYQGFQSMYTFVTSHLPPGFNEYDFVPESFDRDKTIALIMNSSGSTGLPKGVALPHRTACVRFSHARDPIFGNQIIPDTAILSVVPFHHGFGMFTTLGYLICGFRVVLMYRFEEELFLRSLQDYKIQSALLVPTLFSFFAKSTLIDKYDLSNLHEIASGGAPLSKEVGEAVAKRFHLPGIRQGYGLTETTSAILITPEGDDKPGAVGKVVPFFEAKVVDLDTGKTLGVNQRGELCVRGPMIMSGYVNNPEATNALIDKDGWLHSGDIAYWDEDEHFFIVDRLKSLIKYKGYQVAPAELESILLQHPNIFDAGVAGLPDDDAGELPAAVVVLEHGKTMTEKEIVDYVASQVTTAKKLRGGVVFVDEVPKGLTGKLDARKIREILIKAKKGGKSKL
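Biochemical qHTS of compounds, final roughly 60 µM downward over six points, against 10 nM purified firefly luciferase using Km concentrations of substrates (10 uM D-luciferin, 10 uM ATP) in Tris acetate pH 7.5 buffer; luminescence output.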
Rab9 promoter act: qHTS Assay for Rab9 Promoter Activators. Potency, µM (highest dose often 9.22 µM), for inactives: at the highest dose activation, negative = inhibition, actives largely listed as activators. 320,000 tested, 2.8% active. Huh7 Rab9 promoter-luciferase reporter, luminescence, 24 h. AID 485297, 2010; note: % of control where 0% means no effect; nearly all actives have a fitted effect of over 60% in size
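Using Huh7 cells stably transfected with Rab9 promoter–luciferase, compounds were incubated 24 h at 37 °C, 5% CO2; luciferase luminescence was read 10 min after reagent addition.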
ELG1 genotox: qHTS screen for small molecules that induce genotoxicity in human embryonic kidney (HEK293T) cells expressing luciferase-tagged ELG1; 330,000 tested, 1.3% active; Potency, µM (highest dose often 46 µM), inactives show at the top dose activity change, positive = activation, actives largely listed as activators; HEK293T ELG1-luciferase reporter, luminescence, 16 h; note: % of control where 0% means no effect; nearly all actives have a fitted effect of over 60% in size
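Screening used a luciferase reporter fused to human ELG1 in HEK293T cells. Luminescence was read on a CCD plate imager after 16 hr exposure and 30 min ONE-Glo incubation.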
Numbers without * were called inactive; u = inconclusive; x = no result given; [ ] = another dose, or the depositor's remark. Calls come from the whole dose curve; as a rule, active = well fitted curve in the direction sought with a large enough effect; inconclusive = small, poorly fitted or top-dose-only effect, or another doubt; inactive = no such curve, though single readings can be large; an effect the other way counts as inactive or inconclusive. Potency is the fitted concentration of half-maximal effect.

SMILES	SMN2 splice enh	NPC1 prom act	FLuc counter	Rab9 promoter act	ELG1 genotox
CC(C)(C)C(=O)OCc1nc(-c2ccc(F)cc2)cs1	x	u	1.3µM*	2.5µM*	18%
O=C(Nc1sc2c(c1C(=O)O)CCC2)c1ccc(F)cc1	-10%	18%	17µM*	29%	1%
CCCCN1C(=O)c2ccc(C(=O)Nc3ccccc3N3CCOCC3)cc2C1=O	-6%	-4%	-10%	-2%	-5%
CCOc1ccccc1C(=O)Nc1cccc2ccccc12	x	1%	-5%	0%	-5%
CC(=O)OCC(=O)[C@]1(O)C(C)CC2C3CCC4=CC(=O)C=C[C@@]4(C)[C@]3(F)C(O)C[C@@]21C (stereo partly specified)	13%	x	x	x	x
O=C(Nc1ccccc1)c1ccc2ccccc2n1	u	20%	4.8µM*	u	u
O=C(Nc1nc2ccccc2[nH]1)c1ccccc1[N+](=O)[O-]	13µM*	u	u	20%	15%
CCCCN(CC)CCCNC(=O)Cn1nc(CC)n2c(cc3sccc32)c1=O	14%	x	6%	x	x
Cc1cc2ncn(C(=O)c3ccc(F)cc3)c2cc1C	x	2%	13µM*	-4%	2%
CN=c1scc(-c2ccco2)n1/N=C/c1ccc(O)c(O)c1	7.9µM*	-15%	0.67µM*	-25%	u
Cc1cc(C(=O)CN2C(=O)C(=O)N(C3CCCC3)C2=O)c(C)n1-c1ccc(F)cc1	-1%	0%	-17%	12%	-9%
CCC(=O)Nc1nc2ccc(S(C)(=O)=O)cc2s1	35%	-1%	-6%	15%	7%
c1ccc(-c2nc(-c3ccccc3)c(NC3CCCCC3)o2)cc1	4%	x	x	x	x
CC1Oc2ccccc2C(=O)N(CC(=O)c2ccc3c(c2)OCCO3)C1=O (stereo unspecified)	x	24%	4.8µM*	28%	12%
O=C(NC1=NCCS1)C1COc2ccccc2O1 (stereo unspecified)	x	0.025µM*	0.24µM*	u	u
CCOc1ccc(Nc2ncnc3c2cnn3-c2ccccc2)cc1	-2%	21%	5%	25%	18µM*
CN(C)/C=N/C(=S)Nc1ccc(Cl)cc1	11µM*	30%	13µM*	u	u
O=C(CCl)Oc1ccc2occ(C(=O)c3cccs3)c2c1	-1%	28%	24µM*	u	12µM*
C/C(=N\NC(=O)C1CC1)c1cccc(NC(=O)c2cccc(Cl)c2)c1	22%	3%	u	2%	0%
C=CCOC(=O)N[C@H](/C(C(=O)OC)=C(\C)NCc1ccccc1)c1ccc2c(c1)OCO2	4%	x	x	x	x
Cc1cc(C(=O)CSc2nnc(-c3ccccc3)n2-c2ccccc2)c(C)n1-c1ncn[nH]1	4%	4%	-1%	-10%	4%
COc1ccc2cc3cc(C(=O)NC4CC4)sc3nc2c1	x	0.45µM*	0.67µM*	0.32µM*	u
O=C(NCC(F)(F)F)Nc1cccnc1	-10%	-7%	-1%	7%	1%
COc1ccccc1N1CCN(/N=C/c2cccc(OC)c2O)CC1	25µM*	u	7.6µM*	u	u
COc1ccc(-c2csc(NC(=O)c3c(C)noc3C)n2)cc1	x	3%	u	0%	-1%
SMILES	SMN2 splice enh	NPC1 prom act	FLuc counter	Rab9 promoter act	ELG1 genotox
CC(C)(C)c1ccc(-c2nnc3sc(-c4ccccn4)nn23)cc1	-14%	28%	9.5µM*	u	u
O=C(NNC1=NS(=O)(=O)c2ccccc21)c1ccccc1	x	29%	4.8µM*	25%	6%
CC(C)Oc1cccc(C2NC(=O)c3ccccc3O2)c1 (stereo unspecified)	x	5%	17µM*	3%	4%
COc1cc(OC)cc(C(=O)NC(C(=O)Nc2ccc3c(c2)OCO3)C(C)C)c1 (stereo unspecified)	x	-2%	-15%	-1%	1%
Cc1ccc(C(=O)Nc2ccc3ncccc3c2)cc1	x	u	0.11µM*	0.1µM*	u
N/C(=N\OC(=O)COc1ccc(Cl)cc1Br)c1ccncc1	11µM*	3.5µM*	11µM*	3.5µM*	8.2µM*
COc1ccc(-c2nc(NC(C)=O)sc2-c2ccc(OC)cc2)cc1	-1%	2%	0%	0%	8%
O=C(CNC(=O)c1ccc2c(c1)OCO2)N/N=C(Br)/C=C/c1ccccc1	-11%	-9%	-18%	-13%	0%
Cc1ccc(NC2CCCN(C(=O)CCN3CCOCC3)C2)cc1C (stereo unspecified)	x	0%	2%	-1%	-7%
O=C(COc1ccc(F)cc1)N1CCC(c2ccccc2)C1 (stereo unspecified)	13µM*	29%	19µM*	u	u
COc1ccc(CNc2nc3ccccc3n2C)c(OC)c1	x	3.2µM*	12µM*	2.5µM*	u
COc1cccc(/C=C2/C(=O)NN(c3ccc(Br)cc3)C2=O)c1O	x	-3%	1.9µM*	-2%	2%
O=Cc1cccc(OC(=O)/C=C/c2ccco2)c1	x	u	27µM*	13%	u
O=c1cc(-c2ccccc2)nc2cc(-c3ccc(Br)cc3)[nH]n12	x	u	-16%	u	3%
c1ccc2cc(Sc3ncnc4c3oc3ccccc34)ccc2c1	-21%	u	17µM*	u	1%
COc1cc(C(=O)Nc2ccc3c(c2)nc(C)n3C)cc(OC)c1OC	x	-27%	21µM*	-18%	u
O=C(O)Cc1ccc(NC(=O)COc2ccc3ccccc3c2)cc1	x	-4%	19µM*	6%	9%
CN1C(=O)/C(=C\C=C2/CCCN2C)N(C)C1=S	u	25%	u	u	u
Cc1cn(-c2cc(NC(=O)c3ccc(C)c(NC(=O)c4cccc(-c5cn[nH]c(=O)c5)c4)c3)cc(C(F)(F)F)c2)cn1	x	-10%	0%	-7%	-11%
O=C(Nc1ccc2nc(-c3cccs3)[nH]c2c1)c1ccco1	u	27%	7.6µM*	u	4%
CCOc1ccc(NC(=S)Nc2ccc(F)cc2)cc1	x	2%	u	8%	-1%
COc1ccc(NC(=O)c2cccs2)cc1O	u	u	15µM*	u	u
COc1ccccc1NC(=O)CCn1c(=O)c2cccn2c2ccccc21	x	-1%	-2%	1%	-6%
CCOC(=O)c1c(NC(=O)CN2CCCCC2)sc2c1CCN(C(=O)OCC)C2	-39%	-8%	-1%	-18%	-6%
CC(CC12CC3CC(CC(C3)C1)C2)NCc1ccccc1O (stereo unspecified)	x	0%	4%	-4%	-8%
CC(C)C(=O)NNc1nc2ccccc2s1	u	u	u	u	18µM*
Nc1c(C(=O)CSc2nnc(Cc3ccccc3)o2)c(=O)[nH]c(=O)n1C1CC1	x	-2%	0%	-2%	-1%

Source: PubChem (National Center for Advancing Translational Sciences (NCATS))
